# KB-V1 cytotox – KB-V1 MDR subline cytotoxicity; KB-V1 MDR cells viability, CellTiter-Glo, 72 h; hit rate 3.4% among 400,000; Potency, µM (series often up to 46.1 µM), actives largely listed as cytotoxic; also: potency is read from the fitted curve at half-maximal effect; % is scaled to controls: 0 for no effect and ±100 for the full control effect; nearly all actives have a fitted effect of over 60% in size
#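 qHTS viability screen in drug-selected KB-V1 MDR cells: 72 h compound treatment at 37 degrees C, ATP luminescence end point.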
# KCNH2 3.1 inh – blocks the human KCNH2 3.1 channel isoform. U2OS KCNH2 3.1, thallium flux FluxOr; active compounds read low. activity change, % (tested at about 1.8 µM). hit rate 0.95% among 340,000. AID 720553;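 active = maximum activity change below -70%; inconclusive = maximum activity change from -70% to -50%; inactive = maximum activity change above -50%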;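 also: thallium influx rate constant from kinetic fluorescence after stimulation buffer; % is scaled to controls: 0 for no effect and ±100 for the full control effect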
#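 Measured as rate of thallium-driven FluxOr signal in transduced U2OS cells carrying the 3.1 channel, read kinetically for 2 min upon stimulation; values are rate constants scaled to DMSO control wells.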
# KB-3-1 tox – KB-3-1 parental cell cytotoxicity | KB-3-1 viability, CellTiter-Glo ATP luminescence, 72 h | Potency, µM (highest dose often 46.1 µM), actives largely listed as cytotoxic | hit rate 1.4% among 400,000; also: potency is read from the fitted curve at half-maximal effect; % is scaled to controls: 0 for no effect and ±100 for the full control effect; nearly all actives have a fitted effect of over 60% in size
#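 Multi-concentration cytotoxicity screen in KB-3-1 cells grown in DMEM lacking phenol red with 10% FBS. After 72 h at 37 °C with compound, ATP-dependent luminescence was recorded.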
# MCF10A rerep – induces DNA re-replication in MCF 10a normal breast cells; MCF 10A DNA re-replication, Hoechst nuclear intensity, 48 h; Potency, µM (top dose mostly 46.1 µM), without a hit: at the highest dose activity, positive = re-replication, usual class: activators; hit rate 2.9% among 350,000; also: potency is read from the fitted curve at half-maximal effect; % of control where 0% means no effect; nearly all actives have a fitted effect of over 50% in size
# SW480 rereplic – induces DNA re-replication in SW480 colon adenocarcinoma cells. SW480 DNA re-replication, Hoechst DNA content imaging, 48 h. hit rate 1.8% among 340,000. AID 624297. Potency, µM (top dose mostly 46.1 µM), inactives show top-dose re-replication activation, usual class: activators; also: potency is read from the fitted curve at half-maximal effect; % of control where 0% means no effect; nearly all actives have a fitted effect of over 55% in size
#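 Hoechst fluorescence of nuclei (405 nm excitation, 500-530 nm emission) measured by plate-scanning imager after 48 hr compound exposure at 37 C; re-replication scored as increased number of nuclei with elevated intensity.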
# KCNH2 WT inh – inhibitors of human wildtype KCNH2 potassium channel | U2OS, BacMam KCNH2, thallium flux FluxOr; active compounds read low | activity change, % at 1.84 µM | AID 720551 | hit rate 0.37% among 340,000;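 active = maximum activity change below -70%; inconclusive = maximum activity change between -70% and -50%; inactive = maximum activity change above -50%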; also: % is scaled to controls: 0 for no effect and ±100 for the full control effect
#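 U2OS cells transduced with wild-type KCNH2 virus are loaded with FluxOr dye for 45 min, and thallium flux is measured in kinetic reads before and after stimulation buffer. Rate constants are normalized to DMSO controls.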
# An asterisk follows results filed as active; i = inactive; ? = inconclusive; . = no result shown; [ ] = remark or other dose. The list is not random: actives were taken first. Their share in the collection is about 7.6%. Unless noted, calls follow the shape of the dose curve; as a rule, active = well fitted curve in the direction sought with a large enough effect; inconclusive = small, poorly fitted or top-dose-only effect, or another doubt; inactive = no such curve, though single readings can be large; an effect the other way counts as inactive or inconclusive.
SMILES,KB-V1 cytotox,KCNH2 3.1 inh,KB-3-1 tox,MCF10A rerep,SW480 rereplic,KCNH2 WT inh
C=CCn1c(SCC(=O)c2[nH]c(C)c(C(=O)OCC)c2C)nc2scc(-c3ccc(OC)c(OC)c3)c2c1=O,?,14,i,3.3µM*,13µM*,2
CCCCn1c(CNC(=O)C23CC4CC(CC(C4)C2)C3)nnc1SC(C)CC (configuration not stated),21µM*,10,?,?,7%,22
CC1CN(CCCCSc2ccc(Cl)cc2)CC(C)O1 (configuration not stated),i,16,i,23µM*,?,-4
CCOc1ccc(NC(=O)CN2CCN(CC(=O)Nc3ccc(F)cc3)CC2)cc1,?,-89*,i,-2%,-8%,-92*
O=c1nccc(N/N=C/c2ccccc2O)[nH]1,i,7,6.5µM*,8%,?,0
C#CC(c1ccccc1)(c1ccccc1)n1ccnc1,?,0,i,.,.,9
C[C@H](CO)N1C[C@H](C)[C@H](CN(C)Cc2ccncc2)OCc2ccccc2-c2c(n(C)c3ccccc23)C1=O,i,-3,i,.,.,-7
Cc1ccc(-n2ncc3c(=O)n(CC(=O)NCc4ccco4)cnc32)cc1C,?,-85*,23µM*,?,?,0
O=S(=O)(c1ccccc1)c1nc(-c2ccc(F)cc2)oc1N1CCCCCC1,?,.,i,.,.,.
COc1cccc(N2CCN(C(=O)C3CCN(S(=O)(=O)c4cccc5nonc45)CC3)CC2)c1,i,.,i,.,.,.
O=C(c1ccccc1)c1ccccc1,i,-1,i,-2%,0%,-11
CCOc1cc(NC(=S)Nc2cccc(C)c2)c(OCC)cc1NC(=O)CC(C)C,3.3µM*,18,i,11%,21%,-10
CCC(=O)N1CCc2cc(S(=O)(=O)NC(CC(C)C)C(=O)N3CCc4ccccc43)ccc21 (configuration not stated),13µM*,16,i,7%,?,2
CCC(=O)N1N=C(c2ccccc2)CC1c1ccc([N+](=O)[O-])cc1 (configuration not stated),15µM*,0,i,12%,?,5
O=C(COc1ccc(Cl)cc1)NNC(=O)c1ccc(=O)[nH]c1,i,0,i,0%,-1%,3
Clc1ccccc1C(c1ccccc1)(c1ccccc1)n1ccnc1,15µM*,13,i,14µM*,2%,-6
COc1ccc(/C=C/C2=NNC(=O)CC2)cc1,0.41µM*,-9,1.5µM*,1%,-9%,-1
Cn1c(=O)n(CCc2ccccc2)c(=O)c2c1nc1n2CCCN1Cc1ccccc1,21µM*,-6,i,?,-5%,-1
Cc1ccc(C)c(Cn2c(C(C)NC(=O)c3ccc(F)cc3)nc3ccccc32)c1 (configuration not stated),i,.,i,.,.,.
Cc1cccc(C(=O)N2CCC(=O)N(C(COCc3cccc(C(F)(F)F)c3)Cc3ccccc3)CC2)c1 (configuration not stated),?,-2,i,?,?,6
O=C(NCc1ccccc1F)c1cccc(S(=O)(=O)N2CCCCCC2)c1,i,4,i,27%,-4%,-9
CCOC(=O)/C=C/C(=O)OCC(=O)Nc1cccc(Cl)c1Cl,?,6,i,?,-4%,2
Cc1ccccc1OCC(=O)Nc1ccc(C)c(S(=O)(=O)N2CCCCCC2)c1,12µM*,-21,i,16%,-5%,-8
COC(=O)c1ccccc1NC(=O)C1=C(C)C(=O)OC12CCCCCC2,i,.,i,.,.,.
CCOc1ccc(/C=N/NC(=O)c2[nH]ncc2Br)c(O)c1,?,-77*,i,?,?,0
SMILES,KB-V1 cytotox,KCNH2 3.1 inh,KB-3-1 tox,MCF10A rerep,SW480 rereplic,KCNH2 WT inh
C=CCC[C@@H](Cc1ccc(F)cc1)C(=O)OC[C@@H](Cc1c[nH]c2ccccc12)NC(=O)[C@@H](CC=C)CC(=O)N[C@@H](CO)Cc1ccccc1,i,.,i,22%,6%,-4
CC12CC3CC(C)(C1)CC(C(=O)NCc1ccco1)(C3)C2,i,-7,i,5%,-1%,5
O=C(CSc1nc2ccccc2n1-c1ccccc1)Nc1ncc(Cl)cc1Cl,?,-6,5.2µM*,?,7%,14
CCCCOc1ccc(-c2cn3ccccc3n2)cc1[N+](=O)[O-],?,0,i,12µM*,26%,-3
O=C(CN(C1CCCCC1)S(=O)(=O)c1ccc(Br)cc1)NCc1cccnc1,?,18,i,13%,-1%,23
CC(=O)c1c(C)[nH]c(C2=NNC(=NCc3ccccc3)SC2)c1C,i,-23,i,-1%,2%,15
CC(C)c1ccc(N2C(=O)CSC23C(=O)N(Cc2cccc(F)c2)c2ccccc23)cc1 (configuration not stated),13µM*,.,21µM*,.,.,.
CC1=C/C(=C\c2ccc(Br)o2)C(=O)O1,i,5,i,1%,-2%,4
COc1ccc(CCN(C)C(=O)/C=C/c2c(Cl)nc3ccccn23)cc1OC,?,9,i,0%,-2%,2
COc1ccc(C(=O)Oc2cc(C(=S)N3CCOCC3)ccc2OC)cc1,i,-161*,i,1%,-3%,-140*
CC(Cc1ccccc1)N1C(=O)c2cccc([N+](=O)[O-])c2C1=O (configuration not stated),i,8,i,2%,0%,-6
CCN1CCCc2cc(CN(CCN3CCOCC3)C(=O)Nc3ccc(C)c(C)c3)ccc21,21µM*,-3,i,?,4%,3
CCN(CC(=O)Nc1cccc(OC)c1)C(=O)c1cccc(S(=O)(=O)N2CCc3ccccc32)c1,18µM*,0,?,16%,1%,-2
O=C(Nc1nnc(S(=O)(=O)N2CCCCCC2)s1)c1ccccc1Cl,i,-76*,i,4%,-8%,-4
COc1ccc(-n2nc(C(=O)NCC(=O)Nc3cc(OC)c(OC)c(OC)c3)c3ccccc3c2=O)cc1Cl,i,-8,i,23µM*,6%,-10
CCCCCCCC(=O)NNC(=O)c1ccc(F)cc1,i,-4,i,0%,-6%,-13
CN1C(=O)/C(=C\c2ccc(N(C)C)cc2)OC1=S,i,-23,i,28%,?,-101*
CCc1ccccc1NC(=O)CSc1nnc(-c2nonc2NC(C)=O)n1C,i,.,i,.,.,.
O=C(CCCc1ccccc1)Nc1ccnn1C1CCN(Cc2ccccc2)CC1,?,-31,i,22%,?,4
COc1ccccc1-c1ccc(/C=C2\C=CC(=O)O2)o1,i,-25,i,21µM*,?,-7
CC[C@]12c3[nH]c4cc(-c5ccco5)ccc4c3CCN1C(=O)[C@@H](CC(=O)NCc1cccc(C(F)(F)F)c1)C[C@@H]2C(=O)N1CCN(C(=O)C2CC2)CC1,i,-7,?,2%,-3%[9.22 µM],-4
COc1ccc(C(=O)N2CCN(Cc3cc(OC)ccc3OC)CC2)cc1,i,-5,i,-2%,-9%,-30

# Bioassay records (PubChem)
